Experimental data taken from the supplement of paper PMC6089552.
The campaign covered roughly 3,200 compounds. About 300 (9.4%) showed activity. The sample holds actives, similar compounds and a random draw of the others, so the mix is not that of the screen. Values without a mark were called inactive.

System: A673/TR/shEF
Assay: cell viability (LOESS-normalised, relative to median of negative controls) (log2 ratio); higher = more viable cells (less compound effect), active = hit call of the paper (over 3 MAD below the median)
Details: treatment time: 72 h
Procedure, shortened: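 Viability of A673/TR/shEF Ewing sarcoma cells was determined by CellTiter-Glo luminescence. The cells, at 1,500 per well in 384-well plates, were grown with or without doxycycline from 24 h before compound addition to switch on EWS-FLI1 shRNA knockdown, then exposed for three days to library compounds at two or more concentrations or to DMSO controls. Signals were LOESS-corrected plate by plate, normalised to the negative-control median and log2-transformed.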

[1] = 0.25 µM, library screen: screen1, EWS-FLI1 expression: high (no doxycycline)
[2] = 0.25 µM, library screen: screen1, EWS-FLI1 expression: low (doxycycline-induced shRNA knockdown)
[3] = 2.5 µM, library screen: screen1, EWS-FLI1 expression: high (no doxycycline)
[4] = 2.5 µM, library screen: screen1, EWS-FLI1 expression: low (doxycycline-induced shRNA knockdown)
[5] = 0.25 µM, library screen: screen2, EWS-FLI1 expression: high (no doxycycline)
[6] = 0.25 µM, library screen: screen2, EWS-FLI1 expression: low (doxycycline-induced shRNA knockdown)
[7] = 2.5 µM, library screen: screen2, EWS-FLI1 expression: high (no doxycycline)
[8] = 2.5 µM, library screen: screen2, EWS-FLI1 expression: low (doxycycline-induced shRNA knockdown)

Compound: c1ccc(N=Nc2ccccc2)cc1
- cell viability (log2) [1]: 0.0795
- cell viability (log2) [2]: 0.0179
- cell viability (log2) [3]: 0.0868
- cell viability (log2) [4]: 0.083

Compound: NC(=NCCCC(N)C(=O)O)N[N+](=O)[O-] (centres undefined)
- cell viability (log2) [1]: 0.0461
- cell viability (log2) [2]: 0.0355
- cell viability (log2) [5]: 0.174
- cell viability (log2) [6]: -0.00505
- cell viability (log2) [3]: 0.0987
- cell viability (log2) [4]: 0.0962
- cell viability (log2) [7]: 0.128
- cell viability (log2) [8]: 0.0828

Compound: CN1C[C@@H](CO)C=C2c3cccc4[nH]cc(c34)C[C@@H]21
- cell viability (log2) [1]: 0.0549
- cell viability (log2) [2]: 0.11
- cell viability (log2) [3]: 0.076
- cell viability (log2) [4]: 0.0565

Compound: NC(=O)CN1CC(O)CC1=O (centres undefined)
- cell viability (log2) [5]: 0.159
- cell viability (log2) [6]: 0.0927
- cell viability (log2) [7]: 0.0479
- cell viability (log2) [8]: 0.0838

Compound: CC[C@@H]1/C=C/C=C/C[C@H](C)[C@@H](O)[C@](C)(O)C(=O)[C@H](C)[C@@H](O)[C@H](C)C(=O)[C@H](C)[C@@H](O)[C@H](C)/C=C/C(=O)O[C@H]2[C@@H](C)[C@@H](CC1)O[C@@]1(CC[C@@H](C)[C@@H](C[C@H](C)O)O1)[C@@H]2C
- cell viability (log2) [5]: -0.731 (active)
- cell viability (log2) [6]: -0.205 (active)
- cell viability (log2) [7]: -0.713 (active)
- cell viability (log2) [8]: -0.154 (active)

Compound: NC(CCP(=O)(O)O)C(=O)O (centres undefined)
- cell viability (log2) [5]: 0.115
- cell viability (log2) [6]: 0.0812
- cell viability (log2) [7]: 0.106
- cell viability (log2) [8]: 0.13

Compound: CC(C)(C#N)O[C@@H]1O[C@H](CO)[C@@H](O)[C@H](O)[C@H]1O
- cell viability (log2) [1]: 0.0597
- cell viability (log2) [2]: 0.0616
- cell viability (log2) [3]: 0.164
- cell viability (log2) [4]: -0.0392

Compound: CC(C)NC(C)Cc1ccc(I)cc1 (centres undefined)
- cell viability (log2) [5]: 0.0787
- cell viability (log2) [6]: 0.0338
- cell viability (log2) [7]: 0.129
- cell viability (log2) [8]: 0.0526

Compound: CCN1C[C@]2(COC)[C@H](O)C[C@H](OC)[C@]34C1[C@H]([C@H](OC)[C@H]23)[C@]1(OC(C)=O)[C@H]2[C@@H](OC(=O)c3ccccc3)[C@](O)(C[C@H]24)[C@@H](OC)[C@@H]1O
- cell viability (log2) [1]: 0.162
- cell viability (log2) [2]: 0.0997
- cell viability (log2) [3]: 0.181
- cell viability (log2) [4]: 0.202

Compound: CCC(=O)C(CC(C)N1CCOCC1)(c1ccccc1)c1ccccc1 (centres undefined)
- cell viability (log2) [1]: 0.0298
- cell viability (log2) [2]: 0.011
- cell viability (log2) [3]: 0.0537
- cell viability (log2) [4]: -0.074

Compound: CC[C@@H](C(=O)[C@@H](C)[C@@H](O)[C@H](C)[C@@H]1O[C@@H]([C@@H](CC)C(=O)O)CC[C@@H]1C)[C@H]1OC2(C=C[C@@H](O)[C@]3(CC[C@@](C)([C@H]4CC[C@](O)(CC)[C@H](C)O4)O3)O2)[C@H](C)C[C@@H]1C (some centres undefined)
- cell viability (log2) [1]: -0.101 (active)
- cell viability (log2) [2]: 0.0935
- cell viability (log2) [3]: -0.582 (active)
- cell viability (log2) [4]: -0.123

Compound: O=C(O)CF
- cell viability (log2) [1]: -0.0204
- cell viability (log2) [2]: -0.0324
- cell viability (log2) [3]: 0.103
- cell viability (log2) [4]: 0.0882

Compound: COc1cc(CC(C)N)c(OC)cc1I (centres undefined)
- cell viability (log2) [5]: 0.14
- cell viability (log2) [6]: 0.0726
- cell viability (log2) [7]: 0.151
- cell viability (log2) [8]: 0.083

Compound: O=C[C@H](Cl)[C@@H](O)[C@H](O)[C@H](O)CO
- cell viability (log2) [5]: 0.14
- cell viability (log2) [6]: 0.0253
- cell viability (log2) [7]: 0.0931
- cell viability (log2) [8]: 0.107

Compound: NCC#Cc1ccccc1
- cell viability (log2) [5]: 0.139
- cell viability (log2) [6]: -0.0046
- cell viability (log2) [7]: 0.0226
- cell viability (log2) [8]: 0.0206

Compound: c1ccc2c(c1)[I+]c1ccccc1-2
- cell viability (log2) [5]: -1.37 (active)
- cell viability (log2) [6]: -0.118 (active)
- cell viability (log2) [7]: -1.4 (active)
- cell viability (log2) [8]: -0.388 (active)

Compound: O=C1c2ccccc2C(=O)c2ccccc21
- cell viability (log2) [1]: 0.0481
- cell viability (log2) [2]: 0.0868
- cell viability (log2) [3]: 0.203
- cell viability (log2) [4]: 0.0785

Compound: COc1cc2c3cc1Oc1cc(ccc1O)C[C@H]1c4c(cc(OC)c(O)c4Oc4ccc(cc4)C[C@@H]3N(C)CC2)CCN1C
- cell viability (log2) [1]: 0.0853
- cell viability (log2) [2]: 0.0939
- cell viability (log2) [3]: 0.083
- cell viability (log2) [4]: 0.276

Compound: CC1=C2[C@H]3OC(=O)[C@@H](C)[C@@H]3CC[C@@]2(C)C=CC1=O
- cell viability (log2) [1]: 0.0669
- cell viability (log2) [2]: -0.0349
- cell viability (log2) [3]: 0.0906
- cell viability (log2) [4]: 0.0161

Compound: CCN(CC)C(=O)N[C@H]1C=C2c3cccc4[nH]cc(c34)C[C@H]2N(C)C1
- cell viability (log2) [5]: 0.144
- cell viability (log2) [6]: 0.146
- cell viability (log2) [7]: 0.172
- cell viability (log2) [8]: 0.138

Compound: C=C(C)[C@@H]1C2OC(=O)C1[C@]1(O)CC3O[C@]34C(=O)O[C@H]2[C@]14C.CC(C)(O)[C@@H]1C2OC(=O)C1[C@]1(O)C[C@H]3O[C@]34C(=O)O[C@H]2[C@]14C (some centres undefined)
- cell viability (log2) [5]: 0.0987
- cell viability (log2) [6]: 0.0228
- cell viability (log2) [7]: 0.079
- cell viability (log2) [8]: 0.0567

Compound: O=C(O)[C@@H]1CCN1
- cell viability (log2) [5]: 0.101
- cell viability (log2) [6]: 0.092
- cell viability (log2) [7]: 0.0671
- cell viability (log2) [8]: 0.0609

Compound: O=C(O)C1C2CCC(O2)C1C(=O)O (centres undefined)
- cell viability (log2) (0.025 µM, library screen: screen1, EWS-FLI1 expression: high (no doxycycline)): 0.136
- cell viability (log2) (0.025 µM, library screen: screen1, EWS-FLI1 expression: low (doxycycline-induced shRNA knockdown)): 0.0328
- cell viability (log2) [1]: 0.0769
- cell viability (log2) [2]: 0.0235
- cell viability (log2) [5]: 0.267
- cell viability (log2) [6]: 0.0812
- cell viability (log2) [3]: -0.431 (active)
- cell viability (log2) [4]: -2.19 (active)
- cell viability (log2) [7]: 0.105
- cell viability (log2) [8]: -0.0306
- cell viability (log2) (25 µM, library screen: screen1, EWS-FLI1 expression: high (no doxycycline)): -0.369 (active)
- cell viability (log2) (25 µM, library screen: screen1, EWS-FLI1 expression: low (doxycycline-induced shRNA knockdown)): -2.13 (active)
